# Measured values from PubChem BioAssay AID651871 (Sanford-Burnham Center for Chemical Genomics, 2012).
# Test system: HL-1
# Assay: cardiomyocyte survival under oxidative or metabolic stress – cell-based, panel, H9c2 and HL-1, ATP luminescence, set 2, SAR follow-up (AID 651871);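 note: cells exposed to stressor for 2 h before ATP readout; reference of the scale not given here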
# Details: H9c2/HL-1 cardiomyocytes, 2-deoxyglucose stress, with 2-deoxyglucose, run 8, at 79 µM (top of the series)
row,SMILES,activity (protection/inhibition) [%]
1,COc1ccc2nc(-c3cc(OC)c(OC)c(OC)c3)cc(C(=O)NCC(=O)Nc3ccc(C(C)=O)cc3)c2c1,97.2
2,CCOC(=O)c1cccc(NC(=O)CNC(=O)c2cc(-c3cc(OC)c(OC)c(OC)c3)nc3ccccc23)c1,74.3
3,COc1ccc2c(c1OC)C(=O)N1c3ccccc3C(=O)N(Cc3cccc(Cl)c3Cl)C21 (stereo not drawn),-9.25
